Screening data as filed in PubChem BioAssay.
HCMV inh: qHTS Assay for inhibitors of the human cytomegalovirus (HCMV); HFF cells, HCMV-luciferase reporter, 72 h; stronger effect = lower value; activity change, negative = inhibition, % at 57.5 µM; AID 1259415, 2018; actives 4.5% (n = 410,000); in the data active = activity change below about -60%; inconclusive = no clear call, values can overlap the other calls; inactive = above about -39%; note: % is set by controls: 0 for no effect and ±100 for the full control effect
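Inhibition of viral replication was scored as loss of reporter luminescence in HFFs infected with HCMV-luciferase (MOI 1 PFU/cell) for 72 h; compounds tested at 2 doses, normalized to buffer and Salinomycin controls.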
CHX counter: Cycloheximide Counterscreen for Small Molecule Inhibitors of Shiga Toxin; AID 2314, 2010; actives 12% (n = 300,000); max response, %; cell reporter, cycloheximide protein synthesis inhibition counterscreen; in the data active = max response mostly above about 13%, no sharp cut-off; inactive = mostly below about 14%; note: read at 38.3 µM for the half of the compounds with a filed dose; 0% is about no effect
Pf growth 96h: Primary qHTS for delayed death inhibitors of the malarial parasite plastid, 96 hour incubation; AID 504834, 2011; P. falciparum luciferase reporter growth, 96 h; Potency, µM (top dose mostly 28.7 µM), without a hit: at the highest dose activity change, negative = inhibition, actives largely listed as inhibitors; actives 6.9% (n = 320,000); note: potency is the fitted concentration of half-maximal effect; % is set by controls: 0 for no effect and ±100 for the full control effect
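P. falciparum expressing integrated firefly luciferase grown in erythrocytes (2% hematocrit, 0.05% parasitemia final) with compounds for 96 hours at 37 C, 5% CO2. Growth inhibition read as loss of luminescence after adding luciferase detection reagent.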
Shiga inhibitor: A qHTS for Small Molecule Inhibitors of Shiga Toxin. Vero cells, Shiga toxin protein synthesis inhibition reporter. inhibition, % at 38.7 µM. actives 9.2% (n = 290,000). AID 2315, 2010; in the data active = inhibition mostly above about 28%, no sharp cut-off; inactive = mostly below about 43%; note: 0% is about no effect
Pf growth 48h: Primary qHTS for delayed death inhibitors of the malarial parasite plastid, 48 hour incubation; P. falciparum luciferase growth in erythrocytes, 48 h; Potency, µM (doses to about 28.7 µM), for inactives: at the highest dose activity change, negative = inhibition, usual class: inhibitors; actives 5.9% (n = 310,000); note: potency is the fitted concentration of half-maximal effect; % is set by controls: 0 for no effect and ±100 for the full control effect
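Luciferase-expressing P. falciparum in infected erythrocytes (2% hematocrit, 0.1% parasitemia final) in RPMI 1640/0.5% Albumax were exposed to compound for 48 hours at 37 C, 5% CO2; growth read as luminescence.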
HCV inhibitor: qHTS Assay for Inhibitors of Hepatitis C Virus (HCV) | Potency, µM (doses to about 41.8 µM), without a hit: at the highest dose activity change, negative = inhibition, actives largely listed as inhibitors | actives 3.4% (n = 340,000) | Huh7.5.1 HCVcc-Cre infection, luciferase reporter, 44 h; note: potency is the fitted concentration of half-maximal effect; % is set by controls: 0 for no effect and ±100 for the full control effect
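After 44 h co-culture of compound, cells and HCVcc-Cre (~0.5 moi), substrate is added for 15 min at room temperature and luciferase measured over 15 sec. Cells were seeded at 1,000/well and pre-cultured 4 h.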
* hit, by the source's call; u = inconclusive; x = no result shown; + = active, no number; [ ] = remark or other dose. In the library only some 21% were active in any assay of this set; here they are far more common. Unless noted, calls come from the whole dose curve; as a rule, active = well fitted inhibition curve with a large enough effect; inconclusive = small, poorly fitted or top-dose-only effect, or another doubt; inactive = no such curve, though single readings can be large or run the other way.

SMILES	HCMV inh	CHX counter	Pf growth 96h	Shiga inhibitor	Pf growth 48h	HCV inhibitor
O=c1[nH]c(-c2cccnc2)nc2ccccc12	11	-1	x	-11	3%	1%
Cc1ccc(Nc2nnc(-c3ccc(C)c(S(N)(=O)=O)c3)c3ccccc23)cc1	-18	x	x	x	x	x
CCCCNC(=O)C1(C)CCCCN1C(=O)c1csnn1 (stereo not drawn)	8	x	x	x	x	x
Cc1cc(C(=O)Nc2nc(-c3ccccn3)cs2)ccc1[N+](=O)[O-]	-72*	28*	u	72	9.3µM*	11µM*
N#CCCN1CCN(C2=NC(=O)/C(=C\c3cccs3)S2)CC1	-29	21*	16%	29	u	4%
COc1ccc(/C=C/C(=O)OCC(=O)c2ccccc2F)cc1	16	x	x	x	x	13%
COc1ccccc1CCNC(=O)CSc1nnc2ccc(-c3ccncc3)nn12	6	-3	u	-5	5%	-1%
O=C1Nc2ccc(Br)cc2/C1=C/C(=O)c1ccc2c(c1)OCO2	-100*	3	5%	13	11%	u
Cc1ccc(/C=c2\sc3n(c2=O)CN(c2ccc(Br)cc2)CN=3)o1	31	-3	u	-3	14%	2%
O=C(N/N=C/c1cccc(OCc2ccccc2)c1)c1cccs1	72	30*	u	75*	u	4%
CCCOc1cccc(C(=O)Nc2ccc3c(c2)OCCO3)c1	129	24*	u	71*	125%	u
CCc1cccc(NC(=O)CCS(=O)(=O)c2ccc3nc(C)sc3c2)c1	-17	x	x	x	x	x
O=C(CSc1nc2ccsc2c(=O)n1Cc1ccccc1)NCc1ccco1	15	47*	x	+	u	8.9µM*
O=C1C(Cl)=C(N2CCCC2)C(=O)N1c1ccccc1F	-12	-5	2.6µM*	x	-2%	-1%
COc1ccc(C2CC(c3ccccc3)=NN2c2ccc(N)cc2)cc1 (stereo not drawn)	19	39*	u	44*	u	-11%
O=C(NCC1CCCCN1)c1cc(OCC(F)(F)F)ccc1OCC(F)(F)F (stereo not drawn)	0	-4	u	-9	-25%	10µM*
N#CCCN(C(=O)COC(=O)C1CCN(S(=O)(=O)c2ccc3c(c2)OCCO3)CC1)c1ccccc1	-17	x	u	x	u	7%
COc1cccc(-n2c(SCC(=O)NCCC3=CCCCC3)nc3n[nH]c(C)c3c2=N)c1	-6	1	u	-14	9.3µM*	u
COc1ccc(-c2cc(C(=O)Nc3ccccc3O)c3ccccc3n2)cc1OC	-22	12	61%	10	u	-10%
CCCCNC(=O)c1cc(-c2ccc(OC)c(OC)c2)on1	31	14*	3.3µM*	31	x	-7%
COC(=O)c1ccccc1NC(=O)Nc1ccc(Cl)cn1	68	12	4%	35	108%	15%
CC1(C)Cc2ccccc2-c2nnc(SCC(=O)Nc3nc4ccccc4s3)n21	-83*	-5	-1%	3	u	-2%
Cc1ccc(S(=O)(=O)N2CCCc3cc(NC(=O)c4ccc(F)c(F)c4)ccc32)cc1	-18	x	x	x	x	x
CN(CCC(=O)Nc1ccc(Cl)cc1)Cc1ccccc1	44	-2	-13%	x	2%	-3%
N#C/C(=C\c1ccc(OCc2ccc(Br)cc2)cc1)C(=O)Nc1cccc(C(=O)O)c1	13	23*	81%	95*	13%	9%
SMILES	HCMV inh	CHX counter	Pf growth 96h	Shiga inhibitor	Pf growth 48h	HCV inhibitor
COc1ccc(S(=O)(=O)N2CCOC23CCN(C(=O)c2ccccc2OC)CC3)cc1	-21	x	u	x	u	17%
COC(=O)c1ccccc1NC(=O)N1CCC(n2c(C)nc3cccnc32)CC1	-3	x	x	x	x	x
CC(C)c1ccc(N2C(=O)NC(=O)/C(=C\C=C\c3ccco3)C2=O)cc1	-95*	-7	-39%	-4	12%	u
CN(CC(=O)Nc1cccc(F)c1)C(=O)c1ccccc1CCc1ccccc1	-33	x	u	x	6.6µM*	u
COc1ccc(S(=O)(=O)N2CCOCC2)cc1NC(=O)CSc1cccc[n+]1[O-]	u	-2	0%	-5	63%	11%
Cc1nc2c(=O)[nH]c3ccccc3c2o1	-4	-1	-5%	-10	-11%	4%
Cc1cc(C(=O)Nc2cnc3ccccc3c2)ccc1[N+](=O)[O-]	25	53*	-29%[5.75 µM]	131*	83%	u
Cc1cc(OC(=O)N2CCCCC2)cc(C)c1Cl	6	20	0%	48	u	-18%
COc1ccc(NC2=C(c3ccc(C(F)(F)F)cc3)C(=O)c3ccccc32)cc1	11	x	x	x	x	x
O=C1CN(C(=O)CSc2nnnn2-c2ccc(Cl)cc2)c2ccccc2N1	2	1	54%	10	4.7µM*	-6%
N#C/C(=C\c1cccs1)Sc1nc2ccccc2s1	-35	31*	-19%	44*	14%	u
O=[N+]([O-])c1ccc(C(O)CN2CCN(Cc3ccccc3)CC2)cc1 (stereo not drawn)	-28	-1	u	-1	u	-1%
CCOc1cc(/C=N/NC(=O)c2cccs2)cc([N+](=O)[O-])c1O	30	45*	-28%	49*	-1%	12%
CC(Sc1nc2ccccc2o1)C(=O)O (stereo not drawn)	21	37*	-5%	79*	170%	2%
CCOC(=O)N1CCN(C(=O)C[C@@H]2C[C@@]3(C(=O)OC)CCCCC=C3N(Cc3ccccc3)C2=O)CC1	-12	x	x	x	x	x
Cc1ccc(C(=O)N/N=C/c2ccc([N+](=O)[O-])s2)cc1	-24	-3	24%	-23	u	2.8µM*
O=S1c2ccccc2Sc2ccccc21	-6	x	x	x	x	22%
CC1(C(=O)OCC(=O)NNC(=O)COc2ccc(Cl)cc2)CC1(Cl)Cl (stereo not drawn)	22	x	29%	x	23%	-24%
